From PubChem BioAssay
sPLA2-III inh: Blocks human group III sPLA2 activity; Q9NZ20; QFRET BODIPY PC-A2 liposome hydrolysis, fluorescence; inhibition, % at 12.2 µM; 0.56% of 370,000 active; AID 743126;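 active means inhibition above mean plus 3 SD of compounds lying within the high and low control bounds, cut at about 19% in these data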;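 further: 0% = median of test compound wells and 100% = no enzyme DMSO wells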
ADAM10 inh: ADAM10 inhibition, QFRET primary screen; O14672; recombinant ADAM10, EDANS/DABCYL FRET peptide cleavage, 3 h; inhibition, % at 7 µM; 0.62% of 370,000 active; AID 720582;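 active means inhibition above a per-campaign cutoff equal to the mean of compounds falling between control-based bounds plus 3 SD, cut at about 20% in these data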;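 further: 0% = DMSO wells while the 100% control is not disclosed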
ADAM17 inh: ADAM17 inhibition, QFRET primary screen | P78536 | recombinant ADAM17, EDANS/DABCYL FRET peptide cleavage | inhibition, % at 6.95 µM | 0.83% of 370,000 active | AID 720648;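 active means inhibition above the mean of compounds lying between control limits plus 3 SD, set per campaign, cut at about 8.5% in these data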;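 further: 0% = DMSO-only wells as the low control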
CendR NRP1 mod: alters CendR peptide binding to human NRP-1 | O14786 | FAM-RPARPAR peptide binding to NRP-1, fluorescence polarization | inhibition, % at 25 µM | 0.85% of 360,000 active | AID 602438;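 active means inhibition or corrected inhibition above about 18%, plus a signal ratio from 0.5 to 1.5, limit read from the data, passing the limit was not always enough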
Target sequence (O14786 whole entry, looked up): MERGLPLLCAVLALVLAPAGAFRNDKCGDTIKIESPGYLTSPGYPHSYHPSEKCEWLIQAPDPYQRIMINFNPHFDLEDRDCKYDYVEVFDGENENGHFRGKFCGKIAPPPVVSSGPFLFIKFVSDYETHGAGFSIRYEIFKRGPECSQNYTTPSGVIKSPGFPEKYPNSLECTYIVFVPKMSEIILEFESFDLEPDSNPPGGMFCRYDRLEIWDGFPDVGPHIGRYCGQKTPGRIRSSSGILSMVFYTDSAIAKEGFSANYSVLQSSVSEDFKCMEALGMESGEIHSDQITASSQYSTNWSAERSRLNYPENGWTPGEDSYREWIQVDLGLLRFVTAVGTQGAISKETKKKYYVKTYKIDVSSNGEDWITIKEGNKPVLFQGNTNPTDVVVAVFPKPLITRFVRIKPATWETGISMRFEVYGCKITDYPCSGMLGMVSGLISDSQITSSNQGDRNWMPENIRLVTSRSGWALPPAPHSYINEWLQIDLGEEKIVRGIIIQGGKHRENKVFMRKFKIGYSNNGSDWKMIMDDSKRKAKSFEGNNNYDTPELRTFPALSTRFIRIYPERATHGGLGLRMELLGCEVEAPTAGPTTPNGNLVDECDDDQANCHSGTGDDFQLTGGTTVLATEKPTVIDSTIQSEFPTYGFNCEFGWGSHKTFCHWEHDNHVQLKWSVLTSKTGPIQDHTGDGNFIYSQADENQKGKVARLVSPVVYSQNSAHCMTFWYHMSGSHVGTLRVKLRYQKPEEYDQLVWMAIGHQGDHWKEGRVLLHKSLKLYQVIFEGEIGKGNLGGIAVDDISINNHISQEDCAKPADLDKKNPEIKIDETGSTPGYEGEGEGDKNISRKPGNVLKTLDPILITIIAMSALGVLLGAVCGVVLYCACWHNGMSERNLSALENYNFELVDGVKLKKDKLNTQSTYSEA
KLK7 zymogen act: activates the human kallikrein-7 zymogen. P49862. purified proKLK7, EDANS-DABCYL substrate fluorescence; 100% is mature enzyme control, 0% vehicle. activation, % at 7 µM. 0.9% of 370,000 active. AID 652039;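 active means activation above the mean of all tested compounds plus 3 SD, computed per campaign excluding outliers beyond control limits, cut at about 13% in these data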
ADAM10 confirm: human ADAM10 inhibition, confirmation | shares compounds with ADAM10 inh | inhibition, % at 6.95 µM | 1% of 2,100 active | ADAM10 QFRET peptide cleavage, EDANS fluorescence;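 active means inhibition above about 20% chosen separately for each screening run, limit read from the data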;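 further: 0% = DMSO wells and 100% = marimastat wells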
ADAM17 counter: counter-screen for ADAM10 exosite inhibitors: inhibitors of human ADAM17; shares compounds with ADAM10 inh; ADAM17 QFRET peptide cleavage, EDANS fluorescence; inhibition, % at 6.95 µM; 0.5% of 2,100 active;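 active means mean triplicate inhibition above the solvent-only control wells' mean plus 3 SD, cut at about 12% in these data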;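 further: 0% = DMSO wells and 100% = marimastat wells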
Numbers without * were called inactive; i = inactive; nt = not tested or not shown. In the library only some 3.4% were active in any assay of this set; here they are far more common.

SMILES | sPLA2-III inh | ADAM10 inh | ADAM17 inh | CendR NRP1 mod | KLK7 zymogen act | ADAM10 confirm | ADAM17 counter
COc1ccccc1NC(=O)Cc1csc(NC(=S)Nc2ccc(C)cc2)n1 | -33 | 33* | 4 | -4 | -1 | 6 | 2
Cc1cccc(NC(=S)NNC(=O)c2cccc([N+](=O)[O-])c2)c1 | 14 | 21* | 3 | -4 | 0 | -2 | 0
CN1CCSc2ccc(C(=O)NCc3cccc(Br)c3)cc21 | -1 | i | -462 | -10 | 10 | nt | nt
Cn1nnc(NC(=O)c2ccc(C(C)(C)C)cc2)n1 | 0 | 35* | -1 | 13 | -1 | 2 | 1
C#CCOCCOCCOCCNc1nc(N2CCN(C(=O)CCCCCCCCCCNC(=O)[C@@H](CCSC)n3cc(CCO)nn3)CC2)nc(N2CCN(C(=O)CCCCCCCCCCNC(=O)[C@@H]([C@H](C)O)n3cc(C)nn3)CC2)n1 | -64 | 20* | 5 | 13 | 0 | 2 | 0
COc1ccc(-c2[nH]c(-c3ccc(C)cc3)nc2SCC(=O)Nc2nccs2)cc1 | 1 | 20* | 1 | -1 | -1 | 6 | 3
CCn1c(=O)n(CC(=O)N2CCN(c3ccc(F)cc3)CC2)c(=O)c2ccccc21 | 3 | -1 | 0 | nt | 0 | nt | nt
N#CCC(CNc1ncc(C(F)(F)F)cc1Cl)OC(=O)c1cccc([N+](=O)[O-])c1 (stereo not given) | -17 | 21* | 8 | 5 | 0 | 0 | 1
Cc1sc2nc(CSc3ccccc3)nc(N3CCC(C(N)=O)CC3)c2c1C | -5 | 20* | 7 | 3 | 0 | 3 | 0
Cc1cccc([C@@H]2[C@@H]3C(=O)N(Cc4ccccc4)C(=O)[C@@H]3[C@]3(Cc4ccccc4)C(=O)N(c4ccc(C(F)(F)F)cc4)C(=O)N23)c1 | -11 | 20* | 8 | 1 | -2 | 13 | 7
COc1ccc(CNC(=O)C(c2ccc(C)cc2)N(Cc2cccs2)C(=O)c2ccc3c(c2)OCCO3)cc1 (stereo not given) | -1 | 26* | 5 | 0 | 0 | 6 | 1
COCCN1C(=O)N(c2cccc(C)c2)C(=O)C1CC(=O)Nc1ccc(OC)cc1 (stereo not given) | -4 | 20* | -2 | 16 | -1 | 0 | 0
Cc1cc(C(=O)Nc2ccc(F)cc2)n(-c2ccccc2)n1 | 4 | -7 | 5 | nt | 0 | nt | nt
Cc1ccc(C)c(OCCC(=O)OCC(=O)Nc2ccc(C)c(S(=O)(=O)N3CCCCC3)c2)c1 | -38 | 27* | -11 | 1 | 0 | 9 | 3
O=C(Nc1ccccc1C(F)(F)F)c1ccc(F)c(S(=O)(=O)N2CCOCC2)c1 | 7 | 22* | 4 | -15 | 1 | 3 | 0
CN(c1ccc(OCC(=O)OCC(=O)Nc2ccc(F)cc2)cc1)S(=O)(=O)c1ccc(Cl)cc1 | -20 | 20* | 1 | -6 | 0 | 6 | 2
O=C(c1cc(-c2cccs2)nc2ccccc12)N1CCN(c2ccccc2O)CC1 | -16 | -189 | -61 | -10 | -2 | nt | nt
COc1ccccc1C(=O)NCCC(=O)Nc1ccc(S(=O)(=O)N2CC(C)CC(C)C2)cc1 (stereo not given) | -62 | 29* | 9.6* | -7 | 1 | 3 | 1
CCCC[C@@H]1CNC(=O)C(=O)N1CC1CCCCC1 | -6 | -3 | -3 | -10 | -1 | nt | nt
COc1ccc(OC)c(-c2cc(C3CCN(c4ncccc4[N+](=O)[O-])CC3)[nH]n2)c1 | -20 | 24* | 8 | -10 | 1 | 3 | 1
O=C(CSc1nc2ccccc2c(=O)n1Cc1ccco1)NCc1ccco1 | 0 | 0 | -5 | -29 | 0 | nt | nt
CCOC(=O)Nc1nc(-c2ccccc2)c(C(=O)c2ccc(Cl)cc2)s1 | -16 | 21* | 7 | -5 | -1 | 8 | 3
CC(C)CNS(=O)(=O)c1ccc(CCC(=O)N2CCN(Cc3ccc4c(c3)OCO4)CC2)cc1 | -18 | 6 | 0 | 4 | 0 | nt | nt
COc1ccc(-c2cn(-c3ccc(C)cc3C)c(=S)[nH]2)cc1OC | 16 | 20* | 8 | -9 | 0 | 4 | 2
Cc1ccc(C2C(/C=C3/SC(=S)NC3=O)=C(c3cccs3)Oc3ccccc32)cc1 (stereo not given) | -23 | 20* | 5 | -51 | 0 | 14 | 2
SMILES | sPLA2-III inh | ADAM10 inh | ADAM17 inh | CendR NRP1 mod | KLK7 zymogen act | ADAM10 confirm | ADAM17 counter
O=C(CSc1nc(=O)n(CCCN2CCOCC2)c2c1CCC2)Nc1ccccc1F | 19 | 80* | -1 | 1 | 1 | 0 | 0
c1ccc(OCCSc2nc3ccccc3[nH]2)cc1 | -8 | 5 | 4 | 14 | 0 | nt | nt
O=C(NCc1ccco1)C1CCCN(c2ncccn2)C1 (stereo not given) | 3 | -29 | -8 | nt | 0 | nt | nt
O=C(Nc1ccccn1)c1ccccc1 | 7 | -6 | -3 | 15 | 0 | nt | nt
CCN(Cc1cn(Cc2ccccc2)nn1)S(=O)(=O)c1ccccc1Br | -3 | 4 | -1 | nt | 0 | nt | nt
CC(C)NC(=O)CCn1nnc(-c2cccs2)n1 | 4 | -4 | 2 | nt | 0 | nt | nt
COc1ccc(C(CCOC(=O)Oc2ccccc2)c2cc(OC)c(OC)c(OC)c2)cc1 (stereo not given) | -16 | 11 | 2 | nt | 0 | nt | nt
O=S(=O)(c1cccc(C(F)(F)F)c1)N1CCC(CO)(CCCc2ccccc2)CC1 | -13 | 22* | 8 | 7 | 0 | 1 | 1
C[C@@H]1CCCCO[C@H](CN(C)C(=O)Nc2ccc(F)cc2)[C@@H](C)CN([C@H](C)CO)C(=O)c2cc(NC(=O)c3ccccc3)ccc2O1 | -8 | 23* | 3 | -5 | 0 | 3 | 0
O=S(=O)(Nc1ccc(N=Nc2ccccc2)cc1)c1ccccc1 | -60 | 20* | 8 | 0 | 0 | 7 | 1
O=C(Nc1cc(Cl)ccc1O)c1cc2n(n1)C(C(F)(F)F)CC(c1ccc3c(c1)OCO3)N2 (stereo not given) | -28 | 29* | 8 | -14 | 0 | 6 | 2
CC(=O)c1ccc(N2CCN(C(=O)C(=O)c3cn(CC(=O)N4CCOCC4)c4ccccc34)CC2)cc1 | -15 | 1 | 2 | 4 | -1 | nt | nt
O=C(N/N=C/c1c(O)ccc2ccccc12)c1cccnc1 | 7 | -9 | -2 | -135 | -7 | nt | nt
Cc1ccc(S(=O)(=O)C(C#N)c2nc3ccccc3nc2OCCO)cc1 (stereo not given) | -9 | 5 | -1 | 3 | -2 | nt | nt
COc1ccc(Cn2cc(COC(=O)N3CCOCC3)nn2)cc1 | 6 | -10 | -12 | nt | 0 | nt | nt
